Results taken from PubChem BioAssay (NCI).
About 79,000 compounds went through this panel and 15% of them were active in at least one assay; those are over-represented in the sample as a whole. Unmarked numbers belong to inactive results. Active and inactive are the calls of the source. Cut-off read from the data, not from the text of the source: active = growth inhibition above about 70%; inactive = the rest.

What was measured:
[1] = NCI Yeast Anticancer Drug Screen. Data for the rad50 strain (AID 155);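 note: 0% = growth of vehicle-only cultures of the same strain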; conditions: S. cerevisiae rad50 strain growth inhibition, active compounds read high
Procedure, shortened: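 Yeast carrying a defined DNA repair defect were exposed to test compounds, and growth was compared with vehicle-treated controls to give percent inhibition.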

[2] = NCI Yeast Anticancer Drug Screen. Data for the mec2-1 strain (AID 157); conditions: S. cerevisiae mec2-1 strain, active compounds read high
Procedure, shortened: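 Strain: mec2-1 (DNA repair/cell cycle alteration). Compound exposure, then growth measured; inhibition expressed relative to vehicle.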

[3] = NCI Yeast Anticancer Drug Screen. Data for the sgs1 mgt1 strain (AID 161);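 note: 0% = growth of cultures given vehicle only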; conditions: S. cerevisiae sgs1 mgt1 strain, active compounds read high
Procedure, shortened: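 Mutant yeast exposed to compound; growth scored against vehicle-only wells.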

[4] = NCI Yeast Anticancer Drug Screen. Data for the cln2 rad14 strain (AID 165);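 note: 0% = growth equal to vehicle treated cultures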; conditions: S. cerevisiae cln2 rad14 strain, active compounds read high
Procedure, shortened: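 Compounds are applied to the cln2 rad14 yeast strain, and growth is then compared with that of vehicle-treated cultures to give inhibition.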

[5] = NCI Yeast Anticancer Drug Screen. Data for the bub3 strain (AID 167); conditions: S. cerevisiae bub3 mutant strain, active compounds read high
Procedure, shortened: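 Compounds were applied to a genetically altered yeast strain carrying a cell-cycle control defect. Growth inhibition was scored against vehicle-treated controls.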

[6] = NCI Yeast Anticancer Drug Screen. Data for the mlh1 rad18 strain (AID 175); conditions: S. cerevisiae mlh1 rad18 strain growth inhibition, active compounds read high
Procedure, shortened: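 Read-out is yeast growth inhibition, calculated against vehicle-only controls. The compound was applied to a strain engineered with DNA damage repair alterations.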

[7] = at 5.0 µM (retest, dose inferred, filed as 0.5)
[8] = at 50.0 µM (retest, dose inferred, filed as 5.0)

SMILES	growth inhibition [1, 7] [%]	growth inhibition [1, 8]	growth inhibition ([1]; at 50.0 µM)	growth inhibition [2, 7] [%]	growth inhibition [2, 8]	growth inhibition ([2]; at 50.0 µM)	growth inhibition [3, 7] [%]	growth inhibition [3, 8]	growth inhibition ([3]; at 50.0 µM)	growth inhibition [4, 7] [%]	growth inhibition [4, 8]	growth inhibition ([4]; at 50.0 µM)	growth inhibition [5, 7] [%]	growth inhibition [5, 8]	growth inhibition ([5]; at 50.0 µM)	growth inhibition [6, 7] [%]	growth inhibition [6, 8]	growth inhibition ([6]; at 50.0 µM)
CSc1cc2c(cc1N)Cc1cc(F)ccc1-2	4	73% (active)	98.3% (active)	-1	78% (active)	98.2% (active)	0	85% (active)	98.5% (active)	-10	93% (active)	97.2% (active)	-3	84% (active)	98% (active)	-2	82% (active)	98.5% (active)
CCC(C)(C)c1cc(Br)c(NS(=O)(=O)c2ccc(NC(C)=O)cc2)c(Br)c1	5	80% (active)	-6.75%	13	65%	8.05%	-9	35%	-0.45%	9	78% (active)	6.85%	-3	62%	6.5%	8	42%	20.5%
O=C(c1ccccc1)C1(C(=O)c2ccccc2)/C(=N\O)C2CCC1C2 (configuration not stated)	7	93% (active)	6.05%	1	96% (active)	12.7%	-2	95% (active)	9.75%	-2	94% (active)	1.9%	0	95% (active)	53.1%	12	93% (active)	13.7%
CN1c2ccccc2C(=O)NC1c1ccc([N+](=O)[O-])s1 (configuration not stated)	-9	53%	63.5%	7	8%	41%	-19	32%	71.8% (active)	11	23%	33.4%	-47	35%	57%	-22	63%	73.1% (active)
CCc1c(C)[nH]c(-c2csc(N)n2)c1C	-1	93% (active)	-4.25%	1	95% (active)	83.9% (active)	-1	94% (active)	2.8%	1	93% (active)	31.7%	4	92% (active)	67.8%	2	93% (active)	56.8%
Fc1ccc2c(c1)Nc1cc(F)cc(F)c1S2	-4	54%	2.7%	-5	12%	-2%	-4	36%	65.7%	0	1%	2.75%	-3	5%	40.8%	-6	48%	21.5%
CCOC(=O)N/N=C/c1ccc([N+](=O)[O-])o1	11	61%	89.9% (active)	2	35%	81.8% (active)	3	62%	92.2% (active)	1	19%	52%	17	77% (active)	82.1% (active)	17	78% (active)	94% (active)
O=Cc1c(O)ccc2ccccc12.[Cu+2]	-27	95% (active)	99.3% (active)	-2	47%	99.2% (active)	-7	97% (active)	99.2% (active)	-19	42%	99% (active)	-54	94% (active)	98.8% (active)	-14	97% (active)	99.2% (active)
CCCCCCCCCCN(CCCCCCCCCC)C1CC(OC2CC(O)(C(O)CO)Cc3c(O)c4c(c(O)c32)C(=O)c2c(OC)cccc2C4=O)OC(C)C1O (configuration not stated)	15	87% (active)	43.5%	8	94% (active)	93.5% (active)	10	93% (active)	5.25%	7	88% (active)	81.8% (active)	14	90% (active)	90.8% (active)	17	87% (active)	90.5% (active)
